Results reported in PubChem BioAssay (NCATS).
Results filed as inconclusive are left out. The source made the active and inactive calls. Unless noted, calls come from the whole dose curve; as a rule, active = well fitted curve in the direction sought with a large enough effect; inconclusive = small, poorly fitted or top-dose-only effect, or another doubt; inactive = no such curve, though single readings can be large; an effect the other way counts as inactive or inconclusive.

Tests used:
[1] = target: Glutathione peroxidase 1 (Homo sapiens) (UniProt P07203); test: Primary qHTS Assay for Inhibitors of Recombinant Selenoprotein Glutathione Peroxidase 1 (GPX1) (AID 1845191); note: nearly all actives have a fitted effect of over 65% in size; for activity, negative = inhibition: % is set by controls: 0 for no effect and ±100 for the full control effect
Chain of Glutathione peroxidase 1 (Homo sapiens) (P07203 whole entry, looked up): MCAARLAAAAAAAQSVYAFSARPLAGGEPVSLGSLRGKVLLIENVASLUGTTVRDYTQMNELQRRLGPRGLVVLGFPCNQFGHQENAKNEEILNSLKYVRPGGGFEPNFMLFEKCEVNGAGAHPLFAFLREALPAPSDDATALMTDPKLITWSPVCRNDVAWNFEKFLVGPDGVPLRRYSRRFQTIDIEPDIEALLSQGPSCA
In short: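 10 nM GPX1 + cpd, 30 min RT; start w/ 1 mM GSH, 0.5 mM cumene hydroperoxide, 0.5 mM NADPH, 100 nM GR, 0.01% BSA; buffer 50 mM Tris-HCl pH 7.5, 2 mM EDTA, 150 mM NaCl; Fl 340/450, 0 & 15 min.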

[2] = target: Phospholipid hydroperoxide glutathione peroxidase GPX4 (Homo sapiens) (UniProt P36969); test: Primary qHTS Assay for Inhibitors of Recombinant Selenoprotein Glutathione Peroxidase 4 (GPX4) (AID 1845192); note: nearly all actives have a fitted effect of over 65% in size; for activity change, negative = inhibition: series mostly up to about 50 µM; % is set by controls: 0 for no effect and ±100 for the full control effect
Chain of Phospholipid hydroperoxide glutathione peroxidase GPX4 (Homo sapiens) (P36969 whole entry, looked up): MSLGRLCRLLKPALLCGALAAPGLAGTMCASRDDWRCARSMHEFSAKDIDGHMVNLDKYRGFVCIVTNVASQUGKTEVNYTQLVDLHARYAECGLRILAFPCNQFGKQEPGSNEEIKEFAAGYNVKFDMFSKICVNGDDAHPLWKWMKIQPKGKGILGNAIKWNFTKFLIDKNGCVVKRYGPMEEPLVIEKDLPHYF
In short: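 NADPH consumption, followed by fluorescence at 340/450 nm between 0 and 15 min, reports GPX4 activity via coupled glutathione reductase (100 nM). Enzyme 200 nM was pre-exposed to compound 30 min; 0.5 mM cumene hydroperoxide and 1 mM GSH served as substrates.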

[3] = Primary fluorescence-based thiol-reactive (MSTI) qHTS assay for identification of artifact compounds. (AID 1845221); note: nearly all actives have a fitted effect of over 65% in size; note: potency is the fitted concentration of half-maximal effect;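 for activity change, negative = thiol reactive: series mostly up to about 54 µM; thiol-reactive compounds lower the probe fluorescence signal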
In short: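 Compounds were incubated 1 h at room temperature in the dark with the MSTI probe (4 uM) in PBS pH 7.4, 2% DMSO. Signals were normalized between Acetyl-MSTI and MSTI.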

[4] = system: Nanoluciferase (engineered Oplophorus gracilirostris luciferase); test: Primary Nanoluciferase (NLuc) qHTS assay for identification of artifact compounds. (AID 1845222);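 note: series mostly up to about 54 µM; 0% = DMSO and -100% = no enzyme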
In short: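 Luminescence from secreted NLuc (filtered, 1:55-diluted S16 cell medium) read 5 min after Nano-Glo substrate; compounds preincubated 15 min, RT. Hill fits of inhibition normalized to DMSO and no-enzyme.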

[5] = Primary redox qHTS assay for identification of artifact compounds. (AID 1845223);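 note: 0% = DMSO and 100% = reference compound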
In short: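 Amplex Red (25 uM) and HRP (250 mU/mL) in HBSS, with compounds for 15 min, then 250 uM DTT for 30 min, room temperature, dark. Fluorescence 525/598 nm read; normalized to DMSO and 10 uM DA3003; Hill fit.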

[6] = target: Luciferin 4-monooxygenase (Photinus pyralis) (UniProt P08659); test: Primary firefly luciferase (FLuc) qHTS assay for identification of artifact compounds. (AID 1845220); note: nearly all actives have a fitted effect of over 60% in size;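 for activity change, negative = inhibition: series mostly up to about 54 µM; plate controls were DMSO vehicle for no effect and no enzyme for full effect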
In short: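 Compounds sat 15 min at room temperature with 10 uM luciferin and 10 uM ATP (pH 7.6 Tris acetate). Firefly luciferase (10 nM final) was then added, and luminescence was read 5 min later. Data normalized to no-enzyme and DMSO controls were Hill-fitted.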

[7] = qHTS drug screen for cell cycle checkpoint inhibitors in PARPi-resistant BRCA-mutant ovarian cancer cell lines. (AID 1963452; calls by dose curve); conditions: PEO1/OlaR viability, CellTiter-Glo luminescence, 96 h, stronger effect = lower value
In short: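 PEO1, PEO4 and PEO1/OlaR ovarian cancer cells, 600 per well, exposed 96 h at 37C to a dilution series. Viability read by CellTiter-Glo luminescence, normalized to DMSO and empty wells; activity summarized as Z-AUC.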

C=CC(C)(C)C12CC3C(=O)NC(Cc4cnc[nH]4)C(=O)N3C1Nc1ccccc12 (centres undefined)
inactive: Potency [1] | Potency [2] | Potency [3] | Potency [4] | Potency [5]

CC(C)CC(=O)OC[C@H]1O[C@@](COC(=O)CC(C)C)(O[C@H]2O[C@H](CO)[C@@H](O)[C@H](O)[C@H]2OC(=O)CC(C)C)[C@@H](OC(=O)CC(C)C)[C@@H]1O
inactive: Potency [1] | Potency [2] | Potency [6] | Potency [4] | Potency [5]

CCCCCCc1cccc(NC(=O)[C@H](N)CCP(=O)(O)O)c1
inactive: Potency [1] | Potency [2] | activity change, negative = thiol reactive [3] 1.56% [at 11.5 µM] | activity, negative = inhibition [4] 4.9% [at 11.6 µM] | redox activity (% of DA3003) [5] -3.89% [at 11.5 µM]

O=C(O)c1cc(O[C@@H]2O[C@H](CO[C@@H]3OC[C@@H](O)[C@H](O)[C@H]3O)[C@@H](O)[C@H](O)[C@H]2O)c2ccccc2c1O
active: Potency [3] 3.67 µM
inactive: Potency [1] | Potency [2] | Potency [4]

Cc1cc(O)cc(Oc2cc(C)c(C(=O)O)c(O)c2)c1
inactive: Potency [1] | Potency [2] | Potency [4]
active: Potency [3] 3.36 µM

Cc1cc(O)c(C(C)C)cc1O[C@@H]1O[C@H](CO)[C@@H](O)[C@H](O)[C@H]1O
inactive: Potency [1] | Potency [2] | Potency [6] | Potency [5]

CC(C)CC1(C(=O)OCc2ccc(O[C@@H]3O[C@H](CO)[C@@H](O)[C@H](O)[C@H]3O)cc2)CC(=O)OC(C(=O)O)CC(=O)OCC2OC(O1)C(OC(=O)/C=C/c1ccc(O)cc1)C(O)C2O (some centres undefined)
inactive: Potency [1] | Potency [2] | activity change, negative = thiol reactive [3] 14.7% [at 11.5 µM] | activity, negative = inhibition [4] -4.21% [at 11.6 µM] | redox activity (% of DA3003) [5] 23.6% [at 11.5 µM]

OCCc1ccc(O[C@@H]2O[C@H](CO)[C@@H](O)[C@H](O)[C@H]2O)c(O)c1
inactive: Potency [1] | Potency [2] | Potency [6] | Potency [4] | Potency [5]

COC(=O)C1=CO[C@@H](O[C@@H]2O[C@H](CO)[C@@H](O)[C@H](O)[C@H]2O)[C@@H]2[C@@](C)(O)[C@@H](O)C[C@]12O
inactive: Potency [1] | Potency [2] | Potency [3] | Potency [4] | Potency [5]

CN(NC(=O)CC(=O)NN(C)C(=S)c1ccccc1)C(=S)c1ccccc1
1.36: Z-AUC ([7]; measured here: PEO4 Z-AUC)
1.08: Z-AUC ([7]; measured here: PEO1 parental Z-AUC)
inactive: Potency [1] | Potency [2] | Potency [6] | Potency [4] | Potency [5] | Z-AUC [7] 1.67

C=C[C@H]1[C@H](O[C@@H]2O[C@H](CO)[C@@H](O)[C@H](O)[C@H]2O)OC=C(C(=O)OC)[C@H]1C[C@@H]1N[C@H](C(=O)O)Cc2c1[nH]c1ccccc21
inactive: Potency [1] | Potency [2] | Potency [6] | Potency [5]

C[C@H]1[C@H](C)CC[C@]2(C(=O)O[C@@H]3O[C@H](CO)[C@@H](O)[C@H](O)[C@H]3O)CC[C@]3(C(=O)O)C(=CCC4[C@@]5(C)CC[C@H](O[C@@H]6O[C@H](CO)[C@@H](O)[C@H](O)[C@H]6O)C(C)(C)C5CC[C@]43C)[C@H]12 (some centres undefined)
inactive: Potency [1] | Potency [2] | outcome [6] inactive [at 11.6 µM] | activity, negative = inhibition [4] -1.27% [at 11.6 µM] | redox activity (% of DA3003) [5] 2.24% [at 11.5 µM]

COC1=CC(=O)C[C@@H](C)[C@]12Oc1cc(OC)cc(OC)c1C2=O
inactive: Potency [1] | Potency [2] | Potency [6] | Potency [4] | Potency [5]

CC1(C(=O)O)CCCC2(C)C1CCC13CC(CCC21)C1(CO)OC31 (centres undefined)
inactive: Potency [1] | Potency [2] | Potency [3] | Potency [4] | Potency [5]

C/C(=C/CO)CC[C@@H]1[C@@]2(C)CCC[C@](C)(C(=O)O)C2CC[C@@]1(C)O (some centres undefined)
inactive: Potency [1] | Potency [2] | Potency [6] | Potency [4] | Potency [5]

C/C=C(\C)C(=O)OC[C@H]1O[C@H](O[C@H]2O[C@H](CO)[C@@H](OC(=O)/C(C)=C/C)[C@H](O)[C@H]2O[C@@H]2O[C@H](CO)[C@@H](O)[C@H](O)[C@H]2O)[C@H](O[C@@H]2O[C@H](CO)[C@@H](O)[C@H](O)[C@H]2O)[C@@H](O)[C@@H]1O
inactive: Potency [1] | Potency [2] | activity change, negative = inhibition [6] 1.93% [at 11.6 µM] | activity, negative = inhibition [4] 0% [at 11.6 µM] | redox activity (% of DA3003) [5] 3.6% [at 11.5 µM]

O=C(O[C@H]1[C@@H]2C=CO[C@@H](O[C@@H]3O[C@H](CO)[C@@H](O)[C@H](O)[C@H]3O)[C@@H]2[C@@]2(CO)O[C@@H]12)c1ccc(O)cc1
inactive: Potency [1] | Potency [2] | Potency [6] | Potency [4] | Potency [5]

CC1(C)CC(=O)N(CCCCN2CCN(c3ncccn3)CC2)C(=O)C1
inactive: Potency [1] | Potency [2] | Potency [3] | Potency [4] | Potency [5]

CC(O)(CC(=O)O)CC(=O)O[C@@H]1[C@@H](O)[C@H](OCCc2ccccc2)O[C@H](CO)[C@H]1O (some centres undefined)
inactive: Potency [1] | Potency [2] | Potency [6] | Potency [4] | Potency [5]

COc1cc(/C=C/C(=O)OC2CC(C)=C(C(=O)O)/C2=C/CO[C@@H]2O[C@H](CO)[C@@H](O)[C@H](O)[C@H]2O)ccc1O (some centres undefined)
inactive: Potency [1] | Potency [2] | Potency [4] | Potency [5]
active: Potency [3] 4.12 µM
